Assay outcomes (PubChem BioAssay)
Rows were chosen to be rich in hits. Some 9.6% of all compounds tested hit in one or more screens of this group.
HCT116 PTEN-null: growth suppressors of cells with PTEN tumor suppressor deletion; HCT116 PTEN-null viability, CellTiter-Glo, 60 h; stronger effect = lower value; viability, % at 10 µM; 140,000 tested, 1.2% active; AID 827;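 active means viability at or below a set limit, 4 SD under the median of all tested compounds, cut at about 3.7% in these data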;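 further: PTEN knockout HCT116 line with beta catenin targeted HCT116 as companion control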
Insulin prom up: MIN6 insulin promoter up-regulation; 190,000 tested, 0.3% active; MIN6 insulin promoter-GFP reporter, high-content imaging; stronger effect = higher value; z-score at 5 µM;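 active means z-score above 3 at 5 µM with at least 500 cells counted in the well; inconclusive means wells under 500 cells, flagged as cytotoxic or low count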
L major viab: inhibitors of Leishmania major promastigote growth; Leishmania major promastigotes, resazurin fluorescence viability; AID 1063; 200,000 tested, 9% active; inhibition, % at 10 µM; in the data active means inhibition above about 50%;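 further: promastigotes grown with compound for 44 hours at 28 °C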
Insulin prom inh: TRM-6 insulin promoter activity inhibition; inhibition, % at 2 µM; 130,000 tested, 0.9% active; TRM-6 cells (human fetal islet line), insulin promoter-eGFP reporter, imaging; reporter expression induced with tamoxifen; AID 1273;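 active means inhibition above the mean plus 3 SD, with well images judged a real hit on visual review, cut at about 60% in these data, passing the limit was not always enough; inconclusive means inhibition over the cutoff but images rejected on review; inactive means inhibition not above the cutoff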
HCT116 bCat-KO: beta-catenin-lacking colon tumor cell growth suppression | HCT116 beta-catenin knockout viability, CellTiter-Glo, 60 h; stronger effect = lower value | 140,000 tested, 1.5% active | viability, % at 10 µM | AID 818;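 active means viability at or under a set limit, the compound median less 4 SD, cut at about 6% in these data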;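 further: 0% = Hyamine 1622 control at 20 µM and 100% = untreated cell control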
Autophagy mod: modulators of autophagy | calls only at 10 µM (by protocol) | MEF GFP-LC3 puncta imaging; test concentration mostly 10 µM | AID 463193 | 190,000 tested, 0.98% active;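 active means percentage of spot-positive cells more than 3 SD above its plate mean, without a fluorescence outlier flag or 80% toxicity; inconclusive means no clear call, values can overlap the other calls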;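 further: spot-positive cell cutoff set from DMSO-treated cells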
Numbers without * were called inactive; i = inactive; u = inconclusive; x = no result given; + = active, no number.

SMILES	HCT116 PTEN-null	Insulin prom up	L major viab	Insulin prom inh	HCT116 bCat-KO	Autophagy mod
CCCc1cc(C(=O)N2CCC(N3CCC(C(=O)NC(C)C)CC3)CC2)n(C)n1	x	x	-4	x	x	i
Cc1cc2ccccc2c(=O)n1CC(=O)NCC(=O)N1CCN(c2cccc(Cl)c2)CC1	77	-0.21	0	-71	58	i
O=C(COC(=O)CCSc1ccc(Cl)cc1)NCc1ccc(Cl)cc1	93	-0.06	-5	x	93	i
COc1ccc(/C=C2/C(=O)N(c3nc4ccccc4s3)N=C2CSc2ccc(Cl)cc2)cc1	93	0.14	100*	7	97	i
Cc1ccc(S(=O)(=O)NCC2CCC(C(=O)NCc3ccccn3)CC2)cc1 (stereo unspecified)	x	1.3	-10	24	x	i
CCN1CCN(c2ncc(C(=O)Nc3cc(Cl)ccc3OC)c3ccccc23)CC1	36	-0.08	12	-78	32	+
O=C(Nc1nnc(-c2ccccc2)o1)Nc1ccccc1Cl	97	3.8*	-4	14	93	i
O=C(c1cccs1)[C@@H]1[C@@H]2C(=O)N(Cc3ccc4c(c3)OCO4)C(=O)[C@@H]2C2c3ccccc3C=CN21 (stereo partly specified)	76	-1.7	88*	-14	79	i
COc1ccc(-n2cnnc2SCC(=O)Nc2ccc(N3CCOCC3)cc2)cc1	94	-0.19	52*	3	96	i
c1ccc(C2Oc3ccccc3C3CC(c4cccs4)=NN32)cc1 (stereo unspecified)	42	x	36	x	50	i
O=[N+]([O-])c1ccc(NCCCNS(=O)(=O)c2ccccc2)c(Cl)c1	79	-0.42	64*	-11	91	i
O=C(Cc1csc(-c2ccccc2)n1)Nc1ccc(C(F)(F)F)cc1	100	-0.12	87*	0	94	i
CCOc1ccc(NC(=S)N2CCCN(Cc3cccc(Cl)c3)C2)cc1	x	-2.2	82*	10	x	i
CCN(CC)CCNc1nc2c(c(=O)[nH]c(=O)n2C)n1CC(O)COc1ccc(Cl)cc1Cl (stereo unspecified)	79	-1.7	92*	-23	77	i
COc1ccc(CC(=O)O/N=C(\N)Cc2ccc(OC)c(OC)c2)cc1	100	x	92*	18	94	i
COc1ccc(C2CC(c3ccccc3)=NN2C(=O)COC(=O)C2CC2)cc1 (stereo unspecified)	96	0.37	4	-23	104	i
CCCCCn1c(SCC2CCCO2)nc2cc(C(=O)N3CCC(C(N)=O)CC3)ccc2c1=O (stereo unspecified)	82	-0.57	8	44	91	i
CC1CN(C(=O)COC(=O)c2cccs2)CC(C)O1 (stereo unspecified)	114	-0.98	1	x	110	i
Cc1ccc(N/N=C(\C#N)C(=O)c2ccsc2)cc1	x	-0.31	x	x	x	x
Nc1ncnc(Nc2cc(Cl)cc(Cl)c2)c1[N+](=O)[O-]	70	u	55*	0	79	i
CCOC(=O)c1c(C)n(C)c2ccc(OCC(O)Cn3nc(C)cc3C)cc12 (stereo unspecified)	84	-0.1	86*	24	91	i
CC1(C)[C@@H](O)CC[C@]2(C)C3C(O)C=C4[C@H]5C[C@@](C)(CO)CC[C@]5(C)CC[C@]4(C)[C@]3(C)CC[C@@H]12 (stereo partly specified)	x	0.52	x	x	x	x
Nc1nonc1C(=O)NCCNCc1cc(Br)ccc1OCc1ccccc1F	42	u	66*	45	38	i
COc1cc2c(cc1OC)CN(C(=O)CSc1nc3[nH]ncc3c(=O)n1-c1ccccc1)CC2	92	1.3	-3	x	87	x
COc1ccc(CN2CCN(S(=O)(=O)c3ccccc3)CC2)cc1Br	91	0.91	75*	x	94	i
SMILES	HCT116 PTEN-null	Insulin prom up	L major viab	Insulin prom inh	HCT116 bCat-KO	Autophagy mod
Cn1nc(C(F)(F)F)c2cc(NC(=O)OCc3ccc(F)cc3)sc21	80	0.88	-1	-37	80	i
Cc1cc(Nc2nnnn2-c2ccccc2)n(-c2ccccc2)n1	86	0.88	-6	13	80	i
COc1ccc(Cl)cc1C(=O)NCC(c1ccco1)N1CCCC1 (stereo unspecified)	79	-0.29	3	-244	74	+
S=c1nc(-c2ccc(Br)cc2)oc2c1CCCC2	90	x	-5	39	80	i
Cc1ccc(C)c(OCC(=O)N/N=C/c2c(C)nn(-c3ccccc3)c2Cl)c1C	1.8*	-0.33	-3	-43	2.1*	i
O=C(N/N=C/c1ccc([N+](=O)[O-])o1)c1cc(-c2ccc(-c3ccccc3)cc2)nc2ccccc12	x	-1.2	100*	x	x	i
C/C(=N\Nc1nc2ccccc2[nH]1)c1cc2ccccc2o1	50	-0.43	68*	29	49	i
Cc1c(Cl)c([N+](=O)[O-])nn1CCCC(=O)Nc1cc(Oc2ccccc2)cc([N+](=O)[O-])c1	61	-0.31	9	x	71	i
CCc1nnc(SCC(=O)Nc2ccc3c(c2)OCO3)o1	101	-0.76	5	68*	113	i
CCC(C(=O)OCC(=O)Nc1cccc(OC)c1)c1ccccc1 (stereo unspecified)	x	-1.1	-8	73*	x	i
CCc1ccc(N2C(=O)c3cc(N4CCOCC4)c([N+](=O)[O-])cc3C2=O)cc1	96	0.05	-5	-9	108	i
CC1CCN(c2nc3c(c(=O)[nH]c(=O)n3C)n2CC(C)CSc2nnnn2-c2ccccc2)CC1 (stereo unspecified)	86	-0.13	98*	25	78	i
O=C1C(Cl)=C(NCCc2ccccc2)C(=O)N1CCc1ccccc1	85	x	-7	9	82	i
CCOc1ccc2nc(NCCO)[nH]c2c1	90	0.48	8	x	82	i
O=C(NNS(=O)(=O)c1ccc(F)cc1)C1CCN(Cc2cccc(F)c2)CC1	x	-0.46	86*	-36	x	i
C/C(=N/NC(=O)c1ccc(Br)o1)c1ccncc1	95	x	-2	x	92	i
CCN1CCN(c2nc3c(c(=O)[nH]c(=O)n3C)n2CCSc2nc3ccccc3s2)CC1	82	1.2	-3	x	84	x
O=S(=O)(Cc1ccccc1)NCC1CCCO1 (stereo unspecified)	99	1.1	-10	x	96	i
COCCNC(=O)/C=C/c1c(Cl)cccc1Cl	95	0.79	-8	71*	94	i
CCOC(=O)c1ccc(NC(=O)Cn2ncc(Cl)c(Cl)c2=O)cc1	1.8*	u	96*	-170	1.7*	+
CCC(C)NS(=O)(=O)c1ccc(NC(=O)c2ccc([N+](=O)[O-])cc2Cl)cc1 (stereo unspecified)	73	0.28	13	x	75	i
CC1=CC(=O)C=C(C)C1=NOC(=O)c1cccc([N+](=O)[O-])c1	87	-0.81	84*	44	88	i
CCN(CC)CCCNC(=O)c1cc(-c2ccc(O)cc2)on1	93	0.22	-7	x	90	x
CCC1(C)Cc2nc3[nH]c(=S)n(-c4ccccc4)c(=O)c3cc2CO1 (stereo unspecified)	87	-0.2	56*	26	88	i
CC1C2=C(CCCC2=O)N(c2cccc3ccccc23)C2=C1C(=O)CCC2	x	x	55*	-16	x	i
COc1ccc(CCN=c2c([N+](=O)[O-])nn(-c3cccc(C)c3)n2O)cc1OC	x	-0.85	50	x	x	i
Cc1ccc2nc(-c3ccc(NC(=O)COCC(=O)O)cc3)sc2c1	x	-0.64	x	x	x	x
O=C(/C=C/c1cccc([N+](=O)[O-])c1)N1CCN(c2ccc(F)cc2)CC1	106	0.03	-5	-27	94	i
COc1ccc2o/c(=N/NC(=S)Nc3ccccc3)c(C(N)=O)cc2c1	89	-0.25	-2	x	95	+
